PubChem BioAssay AID1159580 (chemical genetic matrix, 2015)
About 2,000 (36%) of roughly 5,500 compounds were called active. Roughly 18% stayed inconclusive and do not appear here. Rule as the data show it: active = normalized growth mostly below about 0.91 (no sharp cut-off); inconclusive = no clear call, values can overlap the other calls; inactive = mostly above about 0.92. The list shows a part of the results.

Assay: chemical genetic growth profiling, strain panel (AID 1159580);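 also: tested at 20 µM; growth read once vehicle control cultures reached saturation at 30 °C; 1 = growth at the plate median or of vehicle wells; lower values mean less growth of the strain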
Conditions: growth OD

Measured: normalized growth

CC1(C)O[C@@H]2CC3C4C[C@H](F)C5=CC(=O)C=CC5(C)C4C(O)CC3(C)[C@]2(C(=O)CO)O1 (some centres undefined)
inactive: S. cerevisiae deletion strains, locus YKL009W, strain mrt4, hits give low values 0.996 | S. cerevisiae deletion strains, locus YKL068W, hits give low values 0.992 | S. cerevisiae deletion strains, locus YKL085W, strain MDH1 (second series), hits give low values 1.01 | S. cerevisiae deletion strains, locus YKL085W, strain MDH1, hits give low values 1.01 | S. cerevisiae deletion strains, locus YKL160W, strain elf1, hits give low values 0.967 | S. cerevisiae deletion strains, locus YKL190W, strain CNB1, hits give low values 1.01 | S. cerevisiae deletion strains, locus YKR001C, strain vps1, hits give low values 1.01 | S. cerevisiae deletion strains, locus YKR026C, strain gcn3, hits give low values 0.988 | S. cerevisiae deletion strains, locus YKR091W, strain srl3, hits give low values 0.985 | S. cerevisiae deletion strains, locus YLL001W, strain dnm1, hits give low values 0.978 | S. cerevisiae deletion strains, locus YLL026W, hits give low values 1.02 | S. cerevisiae deletion strains, locus YLL041C, strain sdh2, hits give low values 0.981 | S. cerevisiae deletion strains, locus YLR027C, strain aat2, hits give low values 0.992 | S. cerevisiae deletion strains, locus YLR039C, strain RIC1, hits give low values 0.995 | S. cerevisiae deletion strains, locus YLR058C, strain SHM2, hits give low values 1.02 | S. cerevisiae deletion strains, locus YLR102C, strain apc9, hits give low values 0.981 | S. cerevisiae deletion strains, locus YLR113W, strain HOG1, hits give low values 1.04 | S. cerevisiae deletion strains, locus YLR221C, strain rsa3, hits give low values 1.02 | S. cerevisiae deletion strains, locus YLR258W, strain gsy2, hits give low values 0.984 | S. cerevisiae deletion strains, locus YLR262C, strain YPT6 (second series), hits give low values 0.969 | S. cerevisiae deletion strains, locus YLR262C, strain YPT6, hits give low values 1 | S. cerevisiae deletion strains, locus YLR268W, strain sec22, hits give low values 1.01 | S. cerevisiae deletion strains, locus YLR320W, strain mms22, hits give low values 0.981 | S. cerevisiae deletion strains, locus YLR330W, strain CHS5, hits give low values 1.02 | S. cerevisiae deletion strains, locus YLR342W, strain FKS1 (second series), hits give low values 1 | S. cerevisiae deletion strains, locus YLR342W, strain FKS1, hits give low values 0.978 | S. cerevisiae deletion strains, locus YLR357W, strain rsc2, hits give low values 0.933 | S. cerevisiae deletion strains, locus YLR370C, strain arc18, hits give low values 0.981 | S. cerevisiae deletion strains, locus YLR371W, strain rom2, hits give low values 0.988 | S. cerevisiae deletion strains, locus YLR384C, strain iki3, hits give low values 0.992 | S. cerevisiae deletion strains, locus YLR418C, strain cdc73, hits give low values 0.977 | S. cerevisiae deletion strains, locus YML016C, strain PPZ1, hits give low values 1.02 | S. cerevisiae deletion strains, locus YML032C, strain rad52, hits give low values 0.979 | S. cerevisiae deletion strains, locus YML120C, strain ndi1, hits give low values 1 | S. cerevisiae deletion strains, locus YML124C, strain tub3, hits give low values 0.992 | S. cerevisiae deletion strains, locus YMR058W, strain fet3, hits give low values 1.01 | S. cerevisiae deletion strains, locus YMR078C, strain ctf18, hits give low values 1 | S. cerevisiae deletion strains, locus YMR125W, strain sto1, hits give low values 0.979 | S. cerevisiae deletion strains, locus YMR129W, hits give low values 1.01 | S. cerevisiae deletion strains, locus YMR205C, strain PFK2, hits give low values 0.981 | S. cerevisiae deletion strains, locus YMR223W, strain ubp8, hits give low values 0.996 | S. cerevisiae deletion strains, locus YMR231W, strain pep5, hits give low values 0.978 | S. cerevisiae deletion strains, locus YMR263W, strain SAP30, hits give low values 1.02 | S. cerevisiae deletion strains, locus YMR307W, strain GAS1, hits give low values 1.07 | S. cerevisiae deletion strains, locus YNL067W, strain RPL9B, hits give low values 1.03 | S. cerevisiae deletion strains, locus YNL071W, strain lat1, hits give low values 0.987 | S. cerevisiae deletion strains, locus YNL153C, strain GIM3, hits give low values 1.03 | S. cerevisiae deletion strains, locus YNL183C, strain NPR1, hits give low values 0.953 | S. cerevisiae deletion strains, locus YNL209W, strain ssb2, hits give low values 0.974 | S. cerevisiae deletion strains, locus YNL233W, strain BNI4, hits give low values 1.02 | S. cerevisiae deletion strains, locus YNL248C, strain rpa49, hits give low values 0.927 | S. cerevisiae deletion strains, locus YNL250W, strain rad50, hits give low values 0.993 | S. cerevisiae deletion strains, locus YNL271C, strain bni1, hits give low values 0.97 | S. cerevisiae deletion strains, locus YNL298W, strain CLA4, hits give low values 0.988 | S. cerevisiae deletion strains, locus YNL307C, strain MCK1, hits give low values 0.98 | S. cerevisiae deletion strains, locus YNL322C, strain KRE1 (second series), hits give low values 0.963 | S. cerevisiae deletion strains, locus YNL322C, strain KRE1, hits give low values 1.01 | S. cerevisiae deletion strains, locus YNR049C, strain mso1, hits give low values 0.974 | S. cerevisiae deletion strains, locus YNR052C, strain pop2, hits give low values 0.993 | S. cerevisiae deletion strains, locus YOL006C, strain TOP1, hits give low values 1.01 | S. cerevisiae deletion strains, locus YOL012C, strain htz1 0.907 | S. cerevisiae deletion strains, locus YOL147C, strain pex11, hits give low values 0.992 | S. cerevisiae deletion strains, locus YOR001W, strain rrp6, hits give low values 1.01 | S. cerevisiae deletion strains, locus YOR061W, strain CKA2, hits give low values 1.02 | S. cerevisiae deletion strains, locus YOR069W, strain VPS5, hits give low values 1.01 | S. cerevisiae deletion strains, locus YOR070C, strain gyp1, hits give low values 0.984 | S. cerevisiae deletion strains, locus YOR080W, strain dia2, hits give low values 0.977 | S. cerevisiae deletion strains, locus YOR083W, strain WHI5, hits give low values 0.918 | S. cerevisiae deletion strains, locus YOR106W, strain vam3, hits give low values 0.976 | S. cerevisiae deletion strains, locus YOR136W, strain idh2, hits give low values 0.994 | S. cerevisiae deletion strains, locus YOR144C, strain elg1, hits give low values 0.984 | S. cerevisiae deletion strains, locus YOR184W, strain ser1, hits give low values 0.982 | S. cerevisiae deletion strains, locus YOR231W, strain MKK1, hits give low values 1.02 | S. cerevisiae deletion strains, locus YOR265W, strain rbl2, hits give low values 1.01 | S. cerevisiae deletion strains, locus YOR270C, strain vph1, hits give low values 0.955 | S. cerevisiae deletion strains, locus YOR290C, strain snf2, hits give low values 0.964 | S. cerevisiae deletion strains, locus YOR316C, strain cot1, hits give low values 0.983 | S. cerevisiae deletion strains, locus YPL051W, strain arl3, hits give low values 0.981 | S. cerevisiae deletion strains, locus YPL055C, strain LGE1, hits give low values 1.04 | S. cerevisiae deletion strains, locus YPL078C, strain atp4, hits give low values 0.977 | S. cerevisiae deletion strains, locus YPL106C, strain sse1, hits give low values 0.95 | S. cerevisiae deletion strains, locus YPL240C, strain hsp82, hits give low values 0.992 | S. cerevisiae deletion strains, locus YPL256C, strain CLN2, hits give low values 1.03 | S. cerevisiae deletion strains, locus YPR119W, strain clb2, hits give low values 0.987 | S. cerevisiae deletion strains, locus YPR141C, strain kar3, hits give low values 0.996 | S. cerevisiae deletion strains, locus YPR163C, strain tif3, hits give low values 0.988 | S. cerevisiae deletion strains, locus YPR167C, strain met16, hits give low values 0.987 | S. cerevisiae deletion strains, strain wtn01, hits give low values 0.984 | S. cerevisiae strains, strain wild type, hits give low values 1.02
